Inconclusive results are not listed. Activity calls are given as the source filed them. Unless noted, the call rests on the fitted dose curve; in most records, active means well fitted curve in the direction sought with a large enough effect in the repeat runs; inconclusive means weak or mixed curves; inactive means no such curve, though single readings can be large; an effect the other way counts as inactive or inconclusive.
How the values were obtained:
[1] = target: Estrogen receptor beta (Homo sapiens) (UniProt Q92731); experiment: qHTS assay to identify small molecule agonists of the estrogen receptor beta (ER-beta) signaling pathway (AID 1259377; active means well fitted activation curve with a large enough effect in the signal ratio in the repeat runs, not every such curve was filed as active; the % refers to the signal ratio)
Sequence of Estrogen receptor beta (Homo sapiens) (Q92731 whole entry, looked up): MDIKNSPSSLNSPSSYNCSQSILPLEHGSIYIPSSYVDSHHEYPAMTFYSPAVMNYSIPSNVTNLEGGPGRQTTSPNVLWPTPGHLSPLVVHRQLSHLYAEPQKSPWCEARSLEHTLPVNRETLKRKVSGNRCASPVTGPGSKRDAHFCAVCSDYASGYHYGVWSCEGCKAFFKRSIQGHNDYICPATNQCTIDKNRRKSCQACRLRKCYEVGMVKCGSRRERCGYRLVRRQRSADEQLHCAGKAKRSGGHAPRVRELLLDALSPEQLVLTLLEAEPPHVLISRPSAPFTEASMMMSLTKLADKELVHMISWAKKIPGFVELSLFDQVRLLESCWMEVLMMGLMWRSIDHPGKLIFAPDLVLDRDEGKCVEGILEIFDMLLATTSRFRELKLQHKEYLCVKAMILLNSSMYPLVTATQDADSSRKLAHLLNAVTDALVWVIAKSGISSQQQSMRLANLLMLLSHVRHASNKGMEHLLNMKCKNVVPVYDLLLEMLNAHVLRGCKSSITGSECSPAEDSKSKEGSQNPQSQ
Method in brief: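 Beta-lactamase reporter readout: fluorescence of LiveBLAzer B/G FRET substrate after 2 h at room temperature, following 16 h compound treatment of ER-beta-UAS-bla HEK293T cells at 37C in 2% charcoal-stripped FBS medium.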

[2] = qHTS assay to identify small molecule agonists of the androgen receptor (AR) signaling pathway in the presence of an antagonist - cell viability counter screen (AID 1259379); further: nearly all actives have a fitted effect of over 25% in size; further: potency means the concentration at half of the fitted maximal effect
Method in brief: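 A CellTiter-Fluor read-out measured viability of MDA-kb2 reporter cells (MMTV promoter with AR and GR response elements). Treatment: nilutamide 3.0uM final with compounds at 15 concentrations, 16 hr, 37C, 0% CO2.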

[3] = qHTS assay to identify small molecule agonists of the estrogen receptor beta (ER-beta) signaling pathway - cell viability counter screen (AID 1259380); further: nearly all actives have a fitted effect of over 30% in size; further: potency means the concentration at half of the fitted maximal effect
Method in brief: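 Cells used were ER-beta-UAS-bla HEK293T in medium with 2% charcoal-stripped FBS. They were treated for 16 hr at 37C. Viability came from CellTiter-Glo luminescence.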

[4] = qHTS assay to identify small molecule agonists or antagonists of the thyroid stimulating hormone receptor (TSHR) signaling pathway - wild type cell line counter screen (AID 1259384; calls by dose curve)
Method in brief: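 Counter screen in untransfected Hek293: compounds (15-point titration, triplicate) plus phosphodiesterase inhibitor Ro20-1724 added after 18 h plating; 30 min RT. Intracellular cAMP via competitive d2/cryptate immunoassay, 1 h incubation.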

[5] = target: Thyrotropin receptor (Homo sapiens) (UniProt P16473); experiment: qHTS assay to identify small molecule antagonists of the thyroid stimulating hormone receptor (TSHR) signaling pathway (AID 1259385; calls by dose curve; further: nearly all actives have a fitted effect of over 20% in size)
Sequence of Thyrotropin receptor (Homo sapiens) (P16473 whole entry, looked up): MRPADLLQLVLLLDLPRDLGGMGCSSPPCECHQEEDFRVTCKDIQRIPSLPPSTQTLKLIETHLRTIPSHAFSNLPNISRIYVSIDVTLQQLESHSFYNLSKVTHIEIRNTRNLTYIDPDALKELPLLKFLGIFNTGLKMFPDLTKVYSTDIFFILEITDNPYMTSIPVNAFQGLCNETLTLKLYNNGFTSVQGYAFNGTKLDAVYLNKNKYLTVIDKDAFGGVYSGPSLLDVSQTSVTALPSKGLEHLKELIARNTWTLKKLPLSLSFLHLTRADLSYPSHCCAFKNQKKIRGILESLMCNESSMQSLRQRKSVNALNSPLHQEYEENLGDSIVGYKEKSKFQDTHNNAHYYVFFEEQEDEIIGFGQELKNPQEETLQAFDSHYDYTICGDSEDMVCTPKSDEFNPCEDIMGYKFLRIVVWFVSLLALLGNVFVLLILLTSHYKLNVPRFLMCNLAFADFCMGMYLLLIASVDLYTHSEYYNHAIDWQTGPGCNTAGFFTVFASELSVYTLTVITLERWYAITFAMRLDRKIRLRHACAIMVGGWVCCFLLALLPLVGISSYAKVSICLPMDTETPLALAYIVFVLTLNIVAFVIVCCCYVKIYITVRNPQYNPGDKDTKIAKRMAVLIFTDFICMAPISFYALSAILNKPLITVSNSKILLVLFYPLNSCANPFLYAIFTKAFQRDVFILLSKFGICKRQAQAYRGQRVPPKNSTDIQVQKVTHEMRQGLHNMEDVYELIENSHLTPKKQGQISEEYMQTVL
Method in brief: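 Antagonist mode: compound-treated TSHR-expressing HEK293 cells were stimulated with 1.5 ng/mL TSH (final) in presence of Ro20-1724 for 30 min at RT. HTRF cAMP detection after 1 h; each compound tested at 15 concentrations, triplicate.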

[6] = qHTS assay to identify small molecule agonists of the estrogen receptor alpha (ER-alpha) signaling pathway in the presence of an antagonist - cell viability counter screen (AID 1259386);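 further: cells exposed to compounds for 22 h at 37 °C before the viability read; nearly all actives have a fitted effect of over 30% in size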; further: potency means the concentration at half of the fitted maximal effect
Method in brief: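 ICI-182,780 at 10.0nM final accompanies the compound titration (15 concentrations, 22hr, 37C) on VM7Luc4E2 cells. The CellTiter-Fluor fluorescence readout runs in the same wells as the luciferase assay.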

[7] = target: Estrogen receptor (Homo sapiens) (UniProt P03372); experiment: qHTS assay to identify small molecule agonists of the estrogen receptor alpha (ER-alpha) signaling pathway in the presence of an antagonist (AID 1259383; calls by dose curve; further: top concentration of the series differs between compounds; nearly all actives have a fitted effect of over 15% in size)
Sequence of Estrogen receptor (Homo sapiens) (P03372 whole entry, looked up): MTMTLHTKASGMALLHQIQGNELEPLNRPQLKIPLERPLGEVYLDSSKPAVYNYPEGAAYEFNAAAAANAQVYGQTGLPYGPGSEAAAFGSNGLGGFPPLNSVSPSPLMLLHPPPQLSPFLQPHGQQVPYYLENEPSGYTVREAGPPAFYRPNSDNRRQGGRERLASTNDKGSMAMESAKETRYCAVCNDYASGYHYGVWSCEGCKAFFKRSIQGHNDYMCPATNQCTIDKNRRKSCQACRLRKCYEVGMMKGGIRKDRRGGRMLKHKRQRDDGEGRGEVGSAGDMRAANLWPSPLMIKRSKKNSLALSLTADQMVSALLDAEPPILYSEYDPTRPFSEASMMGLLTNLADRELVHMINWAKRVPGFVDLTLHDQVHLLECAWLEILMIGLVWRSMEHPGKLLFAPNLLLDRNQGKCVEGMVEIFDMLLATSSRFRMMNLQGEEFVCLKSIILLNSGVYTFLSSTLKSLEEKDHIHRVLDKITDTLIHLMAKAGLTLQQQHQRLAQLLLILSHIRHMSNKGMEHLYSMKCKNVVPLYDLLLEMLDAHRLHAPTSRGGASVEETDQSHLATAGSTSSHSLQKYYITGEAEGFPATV
Method in brief: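 Using VM7Luc4E2 cells seeded 24hr before treatment, antagonist ICI-182,780 (10.0nM final) was added, followed by compounds at 15 concentrations. Plates incubated 22hr; ONE-Glo luminescence quantified reporter activity.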

[8] = target: Estrogen receptor beta (Homo sapiens) (UniProt Q92731); experiment: qHTS assay to identify small molecule antagonists of the estrogen receptor beta (ER-beta) signaling pathway (AID 1259378; active means well fitted inhibition curve with a large enough effect in the signal ratio in the repeat runs, not every such curve was filed as active; the % refers to the signal ratio)
Method in brief: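 Antagonist mode: compounds added to beta-lactamase reporter HEK293T ER-beta-UAS cells stimulated with E2 (1nM final), 16 hr at 37C. LiveBLAzer B/G FRET substrate, 2 hours room temperature, fluorescence read-out.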

[9] = target: Androgen receptor (Homo sapiens) (UniProt P10275); experiment: qHTS assay to identify small molecule agonists of the androgen receptor (AR) signaling pathway in the presence of an antagonist (AID 1259381; calls by dose curve; further: nearly all actives have a fitted effect of over 15% in size)
Sequence of Androgen receptor (Homo sapiens) (P10275 whole entry, looked up): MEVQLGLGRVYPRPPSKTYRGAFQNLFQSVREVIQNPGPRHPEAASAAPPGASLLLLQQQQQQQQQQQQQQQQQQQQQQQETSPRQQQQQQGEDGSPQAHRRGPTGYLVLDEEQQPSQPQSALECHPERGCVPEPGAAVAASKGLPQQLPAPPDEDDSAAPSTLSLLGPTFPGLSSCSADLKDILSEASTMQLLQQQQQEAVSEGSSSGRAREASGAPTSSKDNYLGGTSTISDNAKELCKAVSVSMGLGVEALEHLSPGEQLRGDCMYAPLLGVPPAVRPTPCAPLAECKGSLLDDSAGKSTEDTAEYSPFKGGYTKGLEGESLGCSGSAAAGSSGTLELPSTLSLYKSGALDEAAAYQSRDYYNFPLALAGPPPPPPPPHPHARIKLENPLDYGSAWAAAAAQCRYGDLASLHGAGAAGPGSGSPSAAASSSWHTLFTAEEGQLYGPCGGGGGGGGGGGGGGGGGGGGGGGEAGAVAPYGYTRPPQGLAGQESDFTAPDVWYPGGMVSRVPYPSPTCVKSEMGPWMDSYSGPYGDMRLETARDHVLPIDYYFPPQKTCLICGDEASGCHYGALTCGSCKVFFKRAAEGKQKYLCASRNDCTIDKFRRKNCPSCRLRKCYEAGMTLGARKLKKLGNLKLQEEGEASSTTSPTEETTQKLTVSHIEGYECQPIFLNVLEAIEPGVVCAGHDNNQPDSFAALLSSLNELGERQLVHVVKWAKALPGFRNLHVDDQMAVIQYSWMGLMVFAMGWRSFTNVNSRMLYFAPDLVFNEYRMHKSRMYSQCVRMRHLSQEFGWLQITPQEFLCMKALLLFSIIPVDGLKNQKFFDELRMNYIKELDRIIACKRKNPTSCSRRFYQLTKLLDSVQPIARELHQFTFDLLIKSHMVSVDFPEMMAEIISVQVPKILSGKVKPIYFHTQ
Method in brief: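 Using human MDA-kb2 cells with an MMTV promoter–luciferase construct (AR and GR response elements), agonist activity is scored under 3.0uM nilutamide (final) co-treatment; 16hr incubation, 37C, luminescence readout via ONE-Glo.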

[10] = qHTS assay to identify small molecule antagonists of the estrogen receptor beta (ER-beta) signaling pathway - cell viability counter screen (AID 1259382); further: nearly all actives have a fitted effect of over 55% in size; further: potency means the concentration at half of the fitted maximal effect
Method in brief: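 Agonist-stimulated (1nM E2) ER-beta-UAS-bla HEK293T cells are incubated with library compounds for 16 hr at 37C. Cell viability is then assessed in the reporter-assay wells by adding CellTiter-Glo and reading luminescence after 30 min.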

Measured: Potency

[Cl][Sb]([Cl])[Cl]
inactive: [1] | [3] | [4] | [5]
active: [2] 24.3 µM | [6] 54.5 µM

CC(C)(C)C(O)/C(=C\c1ccc(Cl)cc1Cl)n1cncn1 (centres undefined)
active: [3] 74 µM
inactive: [1] | [7]

NC(=O)c1ccc(N)nc1
active: [3] 48.6 µM
inactive: [8] | [2] | [9] | [7]

O=C(Cl)c1ccc(Cl)cc1
not listed: [1] | [4] | [8]
inactive: all other assays above

Cc1cc(Cl)ccc1O[C@H](C)C(=O)O
inactive: [8] | [3] | [10] | [7] | [6]

CC1(C)CN=C(NN=C(/C=C/c2ccc(C(F)(F)F)cc2)/C=C/c2ccc(C(F)(F)F)cc2)NC1
inactive: [9] | [7]
active: [2] 30.6 µM | [3] 19.3 µM | [10] 19.3 µM

CC(Cl)CN(C)C (centres undefined)
not listed: [1] | [8]
inactive: all other assays above

CC(C)OS(C)(=O)=O
not listed: [1] | [6] | [9]
inactive: all other assays above

COc1ccc([N+](=O)[O-])cc1O
not listed: [1] | [8]
inactive: all other assays above

Source: PubChem BioAssay (Tox21)
